Assay [1] in a line: NCI Yeast Anticancer Drug Screen. Data for the rad50 strain (AID 155).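 Further: 0% = growth of vehicle-only cultures of the same strain.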 The following applies: S. cerevisiae rad50 strain growth inhibition; at 50.0 µM; stronger effect = higher value. Summed up: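 Readout: growth inhibition relative to vehicle-treated cultures. Compound exposure was carried out in a genetically defined yeast strain deficient in DNA damage repair.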
Assay [2] is described as follows: NCI Yeast Anticancer Drug Screen. Data for the mec2-1 strain (AID 157). The following applies: S. cerevisiae mec2-1 strain, at 50.0 µM, stronger effect = higher value. The procedure, abridged:
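Cells of the genetically defined mec2-1 yeast strain are incubated with test compound. Inhibition of growth is calculated against vehicle-treated controls.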

Assay [3] in a line: NCI Yeast Anticancer Drug Screen. Data for the sgs1 mgt1 strain (AID 161).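 Further: 0% = growth of cultures given vehicle only.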 Conditions: S. cerevisiae sgs1 mgt1 strain, at 50.0 µM, stronger effect = higher value. The procedure, abridged:
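Genetically altered yeast, compound exposure, growth inhibition relative to vehicle.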

A short description of assay [4]: NCI Yeast Anticancer Drug Screen. Data for the cln2 rad14 strain (AID 165).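 Further: 0% = growth equal to vehicle treated cultures.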 Conditions: S. cerevisiae cln2 rad14 strain, at 50.0 µM, stronger effect = higher value. The procedure, abridged: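 The screen exposed genetically defined yeast (cln2 rad14) to test compounds and scored growth inhibition relative to vehicle-treated controls.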
Assay [5] in a line: NCI Yeast Anticancer Drug Screen. Data for the bub3 strain (AID 167). The following applies: S. cerevisiae bub3 mutant strain, at 50.0 µM, stronger effect = higher value. Summed up:
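Readout: yeast growth inhibition, expressed relative to vehicle-only wells. The test organism is a mutant strain from a panel with lesions in DNA repair or checkpoint genes.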

Assay [6] in a line: NCI Yeast Anticancer Drug Screen. Data for the mlh1 rad18 strain (AID 175). Conditions: S. cerevisiae mlh1 rad18 strain growth inhibition; at 50.0 µM; stronger effect = higher value. The procedure, abridged: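 Compound-treated yeast growth, normalised to vehicle controls. Strain bears defined DNA repair mutations.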

Each structure is given as a SMILES string. The panel holds about 79,000 compounds, 15% with a hit somewhere; the sample as a whole holds those more often. A number with no mark means an inactive call. Calls of active or inactive are those of the source. No stated cut-off is given here; in the data, active means growth inhibition above about 70%; inactive means the rest.

For `CCCCCCCCNCC(=O)O`, the growth inhibition in assay [1] is -20%; in assay [2], -21.6%; in assay [3], -5.35%; in assay [4], 3.05%; in assay [5], -13.1%; in assay [6], -12.9%.
As to `c1ccc(CNn2nnc3ccccc32)cc1`, the growth inhibition was 16.6% in assay [1]; -14.4% in assay [2]; 7.25% in assay [3]; 3.15% in assay [4]; -2.95% in assay [5]; 21.9% in assay [6].
Consider `O=[N+]([O-])c1ccc2c(c1)Sc1ccccc1N2CCCCCl`, for which the growth inhibition in assay [1] was -24%; in assay [2] it was -15.8%; in assay [3], -49.2%; in assay [4], -7.25%; in assay [5], -1.8%; in assay [6], -23.2%.
As for `COc1ccc(NS(=O)(=O)c2ccc(NCc3c4ccccc4nc4cc(Cl)ccc34)cc2)nn1`, the growth inhibition was 20.2% in assay [1]; 45% in assay [2]; 9.65% in assay [3]; -30.8% in assay [4]; -8.3% in assay [5]; 37.5% in assay [6].
On to `O=C(COc1ccccc1Cl)N1N=C(c2ccc(Cl)cc2)CC1(O)c1ccccc1` (stereo not given), for which the growth inhibition is -17.9% in assay [1]; -7.2% in assay [2]; -43.2% in assay [3]; -0.85% in assay [4]; -25.8% in assay [5]; -16.9% in assay [6].
As to `CCCC(O)(c1ccccc1)c1ccccc1`, the growth inhibition in assay [1] is 5.4%; in assay [2], 2.95%; in assay [3], -2.95%; in assay [4], -6.4%; in assay [5], -4.5%; in assay [6] it was 4.5%.
Turning to `COc1cc(C(=O)C/C(CCC(=O)Nc2ccccc2[N+](=O)[O-])=N\NC(=O)C(N)=O)ccc1O`, the growth inhibition was -20.5% in assay [1]; 9.8% in assay [2]; -47.4% in assay [3]; 5.9% in assay [4]; -16.2% in assay [5]; -24.4% in assay [6].
In the case of `O=[N+]([O-])c1ccc(O)c(C=NCCCN=Cc2cc([N+](=O)[O-])ccc2O)c1`, the growth inhibition was 0.7% in assay [1]; 7.95% in assay [2]; -5% in assay [3]; -6.95% in assay [4]; 9% in assay [5]; -11.3% in assay [6].
`Nc1ccc([N+](=O)[O-])cc1C(=O)O`: the growth inhibition in assay [1] was 5.1%; in assay [2], 0.9%; in assay [3] it was -6.8%; in assay [4], -15.7%; in assay [5], 3.05%; in assay [6] it was 0%.
On to `Nc1nc(-c2ccc([N+](=O)[O-])cc2)cc(-c2cc(-c3ccc([N+](=O)[O-])cc3)nc(N)n2)n1`, for which the growth inhibition in assay [1] is 5.05%; in assay [2] it was 6.7%; in assay [3], -9.8%; in assay [4] it was 14.7%; in assay [5], -17.4%; in assay [6], 6.6%.
Consider `O=C(Nn1c(=S)[nH][nH]c1=S)c1ccccc1`, for which the growth inhibition was 17.1% in assay [1]; -4.05% in assay [2]; -2.35% in assay [3]; -12.2% in assay [4]; -14.5% in assay [5]; 21.4% in assay [6].
In the case of `Oc1c(Cl)cc(Cl)cc1C1Nc2ccccc2-n2cccc21` (stereo not given), the growth inhibition in assay [1] was -5.2%; in assay [2], -11.8%; in assay [3], 0.4%; in assay [4], 8.95%; in assay [5], 9.25%; in assay [6], 8.2%.
As for `O=C(Nc1ccccc1SC(=O)OCc1ccccc1)OCc1ccccc1`, the growth inhibition was 30.2% in assay [1]; 4.8% in assay [2]; 11.6% in assay [3]; 38.6% in assay [4]; 1.95% in assay [5]; 1.3% in assay [6].
Take `O=C1C(CO)=C[C@@H](O)[C@H]2O[C@@H]12`: the growth inhibition in assay [1] is 8.25%; in assay [2] it was 1.5%; in assay [3], 12.6%; in assay [4], 6.8%; in assay [5] it was 15.9%; in assay [6], 17.4%.
As to `COc1cc2ccc3c4cc5c(cc4cnc3c2cc1OC)OCO5`, the growth inhibition is -0.65% in assay [1]; -3.45% in assay [2]; -15.7% in assay [3]; -25.9% in assay [4]; -1.1% in assay [5]; -16.7% in assay [6].
As for `CN(C)c1nc(=Nc2ccc3c(c2)OCO3)ss1`, the growth inhibition in assay [1] is 30.5%; in assay [2] it was 24.4%; in assay [3], 54%; in assay [4] it was 34.1%; in assay [5], 16.9%; in assay [6], 50.2%.
As to `O=C(OCCN1CCOCC1)c1cc2ccccc2oc1=O`, the growth inhibition was 1.8% in assay [1]; 2.65% in assay [2]; 6.35% in assay [3]; -45.7% in assay [4]; -0.2% in assay [5]; -2.65% in assay [6].
Consider `CCOc1ccc(NC(=O)C(Br)C(Br)C(=O)O)cc1` (stereo not given), for which the growth inhibition in assay [1] was 85.7% (active); in assay [2], 98.5% (active); in assay [3] it was 96.8% (active); in assay [4], 95.4% (active); in assay [5] it was 98.5% (active); in assay [6], 94.6% (active).
With `Cc1cccc(C)c1N=O`, the growth inhibition in assay [1] is -6.25%; in assay [2] it was -15.2%; in assay [3], -7.45%; in assay [4], 22.8%; in assay [5] it was 1.15%; in assay [6], -16.1%.
Take `O=C(Oc1ccco1)c1ccc([N+](=O)[O-])cc1`: the growth inhibition in assay [1] was 2.55%; in assay [2], 0.6%; in assay [3], -4.7%; in assay [4], -17.2%; in assay [5], 0.1%; in assay [6], -9.8%.

The values above are taken from PubChem BioAssay (NCI).
